Data: PubChem BioAssay
The source made the active and inactive calls.

Legend:
Albumin (Bos taurus) = Albumin (Bos taurus) (UniProt P02769); assay: compounds binding labelled BSA control protein – biochemical, small-molecule microarray, Alexa647 label, 635/667 nm fluorescence, artefact control for SMM control protein annotation, profiling panel (AID 1118); conditions: BSA-A647 binding, fluorescence 635 nm, higher = more signal;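 note: score merges 667 nm emission intensity and signal-to-noise per printed compound spot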
Albumin (Bos taurus), sequence (P02769 whole entry, looked up): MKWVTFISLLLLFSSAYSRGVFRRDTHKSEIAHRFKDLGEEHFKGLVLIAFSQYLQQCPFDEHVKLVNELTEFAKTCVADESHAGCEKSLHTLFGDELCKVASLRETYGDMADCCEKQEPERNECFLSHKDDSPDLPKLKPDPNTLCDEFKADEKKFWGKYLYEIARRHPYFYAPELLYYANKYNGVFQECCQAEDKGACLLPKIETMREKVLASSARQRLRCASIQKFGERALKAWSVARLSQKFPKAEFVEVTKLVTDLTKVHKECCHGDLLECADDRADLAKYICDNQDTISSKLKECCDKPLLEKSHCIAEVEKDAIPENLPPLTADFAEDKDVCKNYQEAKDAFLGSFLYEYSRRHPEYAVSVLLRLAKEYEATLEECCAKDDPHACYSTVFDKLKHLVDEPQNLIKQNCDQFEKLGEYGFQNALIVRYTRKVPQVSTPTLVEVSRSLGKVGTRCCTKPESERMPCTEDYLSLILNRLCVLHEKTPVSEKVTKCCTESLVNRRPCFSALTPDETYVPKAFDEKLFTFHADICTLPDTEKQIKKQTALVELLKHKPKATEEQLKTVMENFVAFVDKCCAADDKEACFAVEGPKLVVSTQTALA

[1] = probe aXIP binding to arrayed compounds – biochemical, NeuroSMM set, 635/667 nm fluorescence, primary screen (AID 1119); conditions: small-molecule microarray, higher = more signal, called active from +8 up or from −8 down;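 note: probe is the protein aXip251-270 applied at 1 µg/mL to compound-printed slides; binding of probe to printed compounds measured as 667 nm fluorescence plus signal to noise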
[2] = probe aNOTCH3 binding on compound microarray – biochemical, small-molecule microarray, 635/667 nm fluorescence, primary screen (AID 1120); conditions: higher = more signal;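 note: probe is a biotin-tagged antibody raised against NOTCH3 rather than NOTCH3 protein; score merges spot fluorescence near 667 nm with spot signal to noise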
[3] = probe aNOTCH2 binding on compound microarray – biochemical, small-molecule microarray, 635/667 nm fluorescence, primary screen (AID 1121); conditions: higher = more signal;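 note: score merges feature fluorescence read at 667 nm with its signal to noise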
[4] = target: Carbonic anhydrase 2 (Homo sapiens) (UniProt P00918); assay: compounds binding carbonic anhydrase 2 – biochemical, small-molecule microarray, Alexa647-labelled CAII, profiling panel (AID 1122); conditions: CAII-A647 binding fluorescence, higher = more signal
[5] = COS7 lysate on small-molecule microarray, probe aHis, 635 nm (AID 1123); conditions: COS7 cell lysate, fluorescence, higher = more signal;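 note: z-score combines 667nm fluorescence intensity with signal-to-noise per printed compound spot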
[6] = probe aLAP1 signal on lysate-treated microarray – cell lysate, small-molecule microarray, COS7 lysate, primary screen (AID 1124); conditions: probe aLAP1, fluorescence, higher = more signal;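 note: lysate comes from COS7 cells expressing LAP1 and is applied at 0.3 µg/mL; score merges spot fluorescence near 667 nm with signal-to-noise over triplicate slides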
Sam68 (KHDRBS1) = assay: compounds binding KHDRBS1 protein – biochemical, small-molecule microarray, 635 nm fluorescence, primary screen (AID 1125); conditions: higher = more signal;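 note: score merges 667 nm channel intensity with signal to noise over triplicate slides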
[7] = test system: Chordin-like protein 2 (CHRDL2); assay: compounds binding chordin-like 2 – biochemical, small-molecule microarray, 635 nm fluorescence, primary screen (AID 1126); conditions: fluorescence 635 nm, higher = more signal;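 note: printed compound slides probed with Chrdl2 protein at 4 µg/mL for 1 h at 4 C; score merges 667 nm emission intensity with signal to noise over three replicate slides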
[8] = target: Concanavalin-A (Canavalia ensiformis) (UniProt P02866); assay: compounds binding concanavalin A lectin – biochemical, small-molecule microarray, Alexa647 label, 635 nm, artefact control for SMM control protein annotation, primary screen (AID 1127); conditions: ConA-A647 binding fluorescence, higher = more signal;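 note: z combines 667 nm emission intensity with signal-to-noise across three replicate slides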
Concanavalin-A (Canavalia ensiformis), sequence (P02866 whole entry, looked up): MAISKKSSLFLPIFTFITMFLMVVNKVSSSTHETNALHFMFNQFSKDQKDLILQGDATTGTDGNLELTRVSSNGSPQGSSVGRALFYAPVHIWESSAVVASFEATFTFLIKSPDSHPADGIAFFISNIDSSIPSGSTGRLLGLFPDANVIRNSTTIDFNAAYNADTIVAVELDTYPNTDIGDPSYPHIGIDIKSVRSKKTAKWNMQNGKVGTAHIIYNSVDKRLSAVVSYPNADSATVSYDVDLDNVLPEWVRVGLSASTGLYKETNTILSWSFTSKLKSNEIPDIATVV

[9] = compounds binding Alexa647 anti-His antibody – biochemical, small-molecule microarray, 635 nm fluorescence, artefact control for SMM control protein annotation, primary screen (AID 1128); conditions: higher = more signal;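 note: score merges feature fluorescence with signal-to-noise for each printed compound spot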
[10] = test system: Human papillomavirus type 1a E7 protein (residues 1-88); assay: HPV1a E7 small-molecule binders, primary screen, biochemical, small-molecule microarray, residues 1-88, 635 nm (AID 1129); conditions: small-molecule microarray binding, fluorescence 635 nm; higher = more signal
[11] = target: Focal adhesion kinase 1 (Homo sapiens) (UniProt Q05397); assay: PTK2 protein binding on printed compound slides – biochemical, small-molecule microarray, 635/667 nm fluorescence, BSA, DTT, primary screen (AID 1130); conditions: 635 nm fluorescence, higher = more signal;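 note: composite of spot emission at 667 nm and signal to noise over triplicate slides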
Focal adhesion kinase 1 (Homo sapiens), sequence (Q05397 whole entry, looked up): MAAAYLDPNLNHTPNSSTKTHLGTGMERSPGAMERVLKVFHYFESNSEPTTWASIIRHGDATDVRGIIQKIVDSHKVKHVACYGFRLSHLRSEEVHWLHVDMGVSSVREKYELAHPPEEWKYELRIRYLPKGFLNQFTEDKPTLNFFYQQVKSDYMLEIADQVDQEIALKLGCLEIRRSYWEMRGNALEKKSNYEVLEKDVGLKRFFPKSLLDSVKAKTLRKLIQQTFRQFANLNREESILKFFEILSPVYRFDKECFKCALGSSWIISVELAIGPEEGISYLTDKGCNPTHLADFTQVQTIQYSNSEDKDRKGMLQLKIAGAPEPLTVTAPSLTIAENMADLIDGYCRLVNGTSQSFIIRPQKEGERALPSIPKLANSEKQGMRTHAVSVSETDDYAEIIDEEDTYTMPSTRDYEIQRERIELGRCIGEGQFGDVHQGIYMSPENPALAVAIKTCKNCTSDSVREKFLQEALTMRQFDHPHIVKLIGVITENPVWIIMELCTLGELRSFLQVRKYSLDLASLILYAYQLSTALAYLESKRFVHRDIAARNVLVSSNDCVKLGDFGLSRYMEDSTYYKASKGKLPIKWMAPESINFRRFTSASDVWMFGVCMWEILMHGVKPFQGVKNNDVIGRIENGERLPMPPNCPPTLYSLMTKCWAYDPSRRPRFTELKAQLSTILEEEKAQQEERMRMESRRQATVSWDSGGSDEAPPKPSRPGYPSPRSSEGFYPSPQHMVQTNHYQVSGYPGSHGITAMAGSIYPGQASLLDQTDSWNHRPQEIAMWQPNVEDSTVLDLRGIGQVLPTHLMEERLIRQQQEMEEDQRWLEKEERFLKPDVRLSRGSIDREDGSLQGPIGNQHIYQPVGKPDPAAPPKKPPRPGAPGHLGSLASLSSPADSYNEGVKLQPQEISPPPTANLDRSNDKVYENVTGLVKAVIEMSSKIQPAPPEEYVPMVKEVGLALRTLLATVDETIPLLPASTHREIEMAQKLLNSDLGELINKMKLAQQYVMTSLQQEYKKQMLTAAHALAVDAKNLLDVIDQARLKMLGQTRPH

[12] = test system: Fibrinogen (Alexa647-labelled); assay: Alexa647-fibrinogen binding to printed small molecules – biochemical, small-molecule microarray, 635/667 nm fluorescence, artefact control for SMM control-protein annotation, profiling panel (AID 1131); conditions: fibrinogen-A647 binding fluorescence, higher = more signal;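 note: z-score merges 667 nm fluorescence with per-spot signal-to-noise over triplicate slides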
[13] = target: Follistatin (Homo sapiens) (UniProt P19883); assay: FST protein binding to printed compounds – biochemical, small-molecule microarray, 635/667 nm fluorescence, primary screen (AID 1132); conditions: 635 nm fluorescence, higher = more signal
Follistatin (Homo sapiens), sequence (P19883 whole entry, looked up): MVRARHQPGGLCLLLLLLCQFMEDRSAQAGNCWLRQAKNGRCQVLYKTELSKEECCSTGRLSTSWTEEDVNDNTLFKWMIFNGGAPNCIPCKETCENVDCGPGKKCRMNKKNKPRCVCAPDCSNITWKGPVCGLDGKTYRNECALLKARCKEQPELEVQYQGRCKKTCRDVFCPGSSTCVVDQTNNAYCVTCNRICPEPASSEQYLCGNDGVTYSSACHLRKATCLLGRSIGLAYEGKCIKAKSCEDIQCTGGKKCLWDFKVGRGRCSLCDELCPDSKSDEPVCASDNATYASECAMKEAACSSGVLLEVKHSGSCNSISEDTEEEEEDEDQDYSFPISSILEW

[14] = target: Fibroblast growth factor 2 (Homo sapiens) (UniProt P09038); assay: basic fibroblast growth factor binding to printed compounds – biochemical, small-molecule microarray, 635/667 nm fluorescence, primary screen (AID 1133); conditions: FGF2, fluorescence 635/667, higher = more signal
Fibroblast growth factor 2 (Homo sapiens), sequence (P09038 whole entry, looked up): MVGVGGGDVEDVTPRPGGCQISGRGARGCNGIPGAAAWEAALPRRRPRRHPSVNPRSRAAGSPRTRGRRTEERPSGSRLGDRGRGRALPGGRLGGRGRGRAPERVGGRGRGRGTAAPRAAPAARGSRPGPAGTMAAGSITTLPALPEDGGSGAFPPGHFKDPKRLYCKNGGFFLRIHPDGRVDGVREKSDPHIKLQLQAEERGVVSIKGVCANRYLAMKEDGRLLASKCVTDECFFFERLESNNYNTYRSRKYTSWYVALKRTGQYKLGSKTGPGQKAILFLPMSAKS

[15] = JC-1 mitochondrial potential readout, lung cancer cells – cell-based, A549, JC-1 fluorescence, basal, 24 h, 100 nL, profiling panel (AID 1138); conditions: higher = more signal;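 note: A549 lung adenocarcinoma cells under basal conditions with no added stimulus; test concentration not given here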
Lefty1 = Lefty1 protein binding to printed compounds – biochemical, small-molecule microarray, 635/667 nm fluorescence, primary screen (AID 1139); conditions: fluorescence 635/667, higher = more signal
[16] = test system: wheat germ agglutinin (Triticum aestivum), Alexa647-labelled; assay: Alexa647-WGA lectin binding to printed small molecules – biochemical, small-molecule microarray, 635/667 nm fluorescence, artefact control for SMM control-protein annotation, profiling panel (AID 1140); conditions: WGA-A647 binding, 635 nm fluorescence, higher = more signal;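 note: score merges 667 nm feature emission with signal to noise over triplicate slides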
[17] = target: Luciferin 4-monooxygenase (Photinus pyralis) (UniProt P08659); assay: inhibition of purified Photinus pyralis luciferase – biochemical, luminescence, purified enzyme, 2006 set, primary screen (AID 1141); conditions: purified firefly luciferase, SteadyGlo luminescence, 30 min; higher = more signal, called active from +8 up or from −8 down;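 note: cell-free assay with purified firefly luciferase at 100 ng per well in PBS; test concentration not given here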
Luciferin 4-monooxygenase (Photinus pyralis), sequence (P08659 whole entry, looked up): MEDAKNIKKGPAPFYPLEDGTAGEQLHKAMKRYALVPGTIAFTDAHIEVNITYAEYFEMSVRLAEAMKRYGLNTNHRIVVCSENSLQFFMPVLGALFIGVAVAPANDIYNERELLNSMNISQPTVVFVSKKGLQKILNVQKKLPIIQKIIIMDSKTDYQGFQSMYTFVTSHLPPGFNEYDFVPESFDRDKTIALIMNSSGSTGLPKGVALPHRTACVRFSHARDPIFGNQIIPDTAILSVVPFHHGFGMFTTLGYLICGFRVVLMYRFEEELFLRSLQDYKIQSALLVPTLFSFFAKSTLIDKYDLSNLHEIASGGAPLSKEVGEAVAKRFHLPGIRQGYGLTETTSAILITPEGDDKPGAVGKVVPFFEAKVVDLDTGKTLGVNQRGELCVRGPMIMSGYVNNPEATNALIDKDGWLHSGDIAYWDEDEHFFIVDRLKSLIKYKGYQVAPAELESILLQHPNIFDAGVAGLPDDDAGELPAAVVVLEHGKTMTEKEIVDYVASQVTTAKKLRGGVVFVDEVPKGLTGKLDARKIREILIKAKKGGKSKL

Row | Structure (SMILES) | composite z-score (Albumin (Bos taurus)) | composite Z-score [1] | composite z-score [2] | composite z-score [3] | composite z-score [4] | composite z-score [5] | composite z-score [6] | composite z-score (Sam68 (KHDRBS1)) | composite z-score [7] | composite z-score [8] | composite z-score [9] | composite z-score [10] | composite z-score [11] | composite z-score [12] | composite z-score [13] | composite z-score [14] | z-score [15] | composite z-score (Lefty1) | composite z-score [16] | z-score [17]
1 | C=CCOC(=O)[C@H]1[C@@H]2C(=O)O[C@@H](c3ccccc3)[C@@H](c3ccccc3)N2[C@@H](c2ccc(OCCOC(=O)[C@@H]3C[C@@H]4C(=O)N[C@@H](CC(C)C)C(=O)N4[C@@H]3c3ccc(O)cc3)cc2)[C@]12C(=O)Nc1ccc(I)cc12 | 0.822 | 1.65 (inactive) | 0.0469 | -0.0486 | 0.668 | 2.52 | 0.0414 | 1.3 | 1.33 | 1.13 | 0.785 | 0.935 | 0.443 | 0.761 | 1.08 | 1.89 | -0.946 | 0.677 | 0.902 | -2.13 (inactive)
2 | CN(C)CCCC[C@@H]1NC(=O)[C@@H]2C[C@H](C(=O)NCCCCCCNC(=O)CS)[C@H](c3cccc(OCCO)c3)N2C1=O | -0.361 | 0.303 (inactive) | -0.213 | -0.0649 | 0.48 | 0.95 | 0.312 | 0.555 | 0.402 | 0.658 | 1.5 | 0.0742 | 0.819 | -1.07 | 0.541 | 0.541 | 1.12 | 0.273 | 0.235 | -0.402 (inactive)
3 | COc1ccc(NC(=O)O[C@H]2[C@H](OC(=O)Nc3ccc4c(c3)OCO4)[C@H](OC(=O)Nc3ccc4c(c3)OCO4)[C@@H](OC)O[C@@H]2CO)cc1 | -0.0357 | -0.102 (inactive) | 0.037 | -0.117 | 0.609 | 1.36 | 1.16 | 1.26 | 0.0872 | 1.02 | 1.45 | 1.25 | 0.216 | 0.362 | 1.29 | 0.319 | 0.0258 | 0.293 | 0.8 | -6.52 (inactive)
4 | COCCCNC(=O)[C@@H]1c2ccccc2C(=O)N(Cc2cc(C(F)(F)F)cc(C(F)(F)F)c2)[C@H]1c1ccc(CO)cc1 | -0.873 | -0.0722 (inactive) | 0.531 | 0.0282 | 0.685 | 1.68 | -0.182 | 0.299 | -0.716 | -1.06 | 0.358 | 0.6 | 0.358 | -0.788 | 0.144 | 0.188 | 0.983 | 0.174 | -0.672 | 0.0036 (inactive)
5 | CC(c1ccccc1)C(O)C1C=CC2C(=O)N(c3ccccc3)C(=O)C2N1Nc1ccc(C#N)cc1 (stereo not given) | 0.976 | -0.105 (inactive) | 0.609 | -0.0062 | 0.6 | 3.28 | 0.359 | 1.34 | -0.34 | 1.15 | 2.19 | 1.22 | 0.648 | 0.993 | 1.12 | 0.329 | 1.03 | 1.12 | 0.772 | -0.424 (inactive)
6 | COc1ccc([Si](C)(C)[C@@H]2[C@@H](CC(=O)N(CCO)Cc3ccccc3)O[C@]3(C(=O)N(Cc4ccc(N5CCC5=O)cc4)c4ccccc43)[C@H]2C)cc1 | 0.212 | -0.272 (inactive) | -0.178 | -0.218 | -0.23 | 0.711 | -0.161 | 0.0201 | 0.508 | 0.783 | 1.28 | -0.324 | -0.162 | -0.263 | 0.818 | 0.988 | 0.445 | 0.565 | 0.431 | 0.295 (inactive)
7 | CC(C)C[C@@H]1NC(=O)[C@H]2C[C@@H](C(=O)NCCCCCNC(=O)CS)[C@@H](c3ccc(O)cc3)N2C1=O | -0.796 | 0.0136 (inactive) | -0.171 | -0.144 | 0.414 | 2.08 | 0.873 | 1.31 | 0.795 | 0.885 | 2.05 | 1.24 | 1.19 | 0.201 | 1.33 | 1.62 | -1.22 | 0.497 | 0.408 | -1.76 (inactive)
8 | Cc1c(-c2ccc(-c3ccc(Cl)c(Cl)c3)o2)nc(-c2ccccc2)c2c1CO[Si]2(C(C)C)C(C)C | 0.734 | -0.0877 (inactive) | -0.122 | -0.148 | 0.181 | 0.356 | -0.213 | 0.295 | -0.18 | 0.248 | 0.466 | 0.168 | -0.0127 | 0.407 | -0.161 | -0.255 | -0.777 | 0.351 | 0.284 | -0.056 (inactive)
9 | CN1C(=O)[C@]2(CCS(=O)(=O)c3ccccc3)N=C(c3ccc(OCCCO)cc3)O[C@@H]2c2ccccc21 | 0.568 | 0.222 (inactive) | 0.0026 | -0.121 | 0.531 | 2.81 | 0.354 | 1.2 | 0.502 | 0.838 | 2.44 | 1.27 | 1.26 | 0.495 | 1.47 | 0.699 | 1.87 | 0.34 | 0.318 | -1.76 (inactive)
10 | O=C1C2C=CC(C(O)c3cccc(O)c3)N(Nc3ccccc3F)C2C(=O)N1c1ccccc1 (stereo not given) | 0.92 | -0.539 (inactive) | 0.025 | -0.141 | 0.756 | -0.0811 | -0.841 | 0.664 | -0.406 | 0.0597 | 0.933 | 0.137 | 0.158 | 0.327 | 0.434 | -0.214 | -0.846 | 0.474 | 0.248 | 0.883 (inactive)
11 | C=C(COC)C(=O)CC[C@@H](OC(=O)c1cccnc1)c1cccc(OCCO)c1 | 0.0464 | -0.239 (inactive) | 0.158 | -0.107 | 0.75 | 0.148 | -0.292 | 0.804 | 0.423 | -0.095 | -0.007 | 0.23 | -0.437 | -1.48 | 1.29 | 0.773 | 0.525 | 1.19 | 0.981 | -2.86 (inactive)
